Data: PubChem BioAssay (NCATS)
Inconclusive results are not listed. Activity calls are given as the source filed them. Unless noted, calls follow the shape of the dose curve; as a rule, active = well fitted curve in either direction with a large enough effect (not every such curve was filed as active); inconclusive = small, poorly fitted or top-dose-only effect, or another doubt; inactive = flat fitted curve, though single readings scatter. Residues, ends and D or L forms follow the SMILES beside them.

Key:
[1] = target: Lysosomal acid glucosylceramidase (Homo sapiens) (UniProt P04062); assay: Glucocerebrosidase-p2 (AID 348; in the data active = potency below about 10 µM; also: potency is read from the fitted curve at half-maximal effect); conditions: purified GBA, blue fluorogenic substrate, 40 min
Sequence of Lysosomal acid glucosylceramidase (Homo sapiens) (P04062 whole entry, looked up): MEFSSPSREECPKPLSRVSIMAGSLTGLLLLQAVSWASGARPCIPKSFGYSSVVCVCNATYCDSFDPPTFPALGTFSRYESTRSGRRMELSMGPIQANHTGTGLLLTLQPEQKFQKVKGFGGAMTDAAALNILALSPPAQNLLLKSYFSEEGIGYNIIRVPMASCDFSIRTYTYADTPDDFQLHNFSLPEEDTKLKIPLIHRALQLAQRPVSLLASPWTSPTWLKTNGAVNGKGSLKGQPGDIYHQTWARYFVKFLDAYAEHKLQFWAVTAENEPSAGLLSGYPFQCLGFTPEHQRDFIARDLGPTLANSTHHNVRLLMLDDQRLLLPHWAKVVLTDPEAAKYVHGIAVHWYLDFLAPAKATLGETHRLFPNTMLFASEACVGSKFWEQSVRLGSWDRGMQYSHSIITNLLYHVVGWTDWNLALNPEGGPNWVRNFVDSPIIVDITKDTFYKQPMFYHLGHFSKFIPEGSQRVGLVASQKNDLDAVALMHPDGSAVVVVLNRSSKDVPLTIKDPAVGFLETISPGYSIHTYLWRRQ
How it was run: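 Compounds titrated from 0.6 nM upwards against 0.2 nM enzyme in pH 5.9 citric acid/KH2PO4, taurocholate, tween-20; blue fluorogenic substrate 80 uM, 40 min room temperature, stopped and read Ex 365/Em 440 for AC50.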

[2] = AP1 Signaling Pathway (AID 357); conditions: ME-180 AP-1-bla reporter, EGF-induced, beta-lactamase ratio, 5 h; at 7.69 µM (top of the series) unless noted; also: % is scaled to controls: 0 for no effect and ±100 for the full control effect
How it was run: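 AP-1-bla ME-180 cells with beta-lactamase reporter under AP-1 response element, stimulated with EC50 EGF; compounds titrated, 5 hours at 37 degrees Celsius. CCF4 read at 460/530 nm ratio; positive and negative modulators judged by AC50.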

[3] = NFAT Signaling Pathway (AID 444); conditions: Jurkat NFAT-bla M1, carbachol, beta-lactamase ratio, 5 h; at 7.69 µM (top of the series) unless noted;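 also: carbachol stimulus at about its EC50 of 1 µM final; % is scaled to controls: 0 for no effect and ±100 for the full control effect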
How it was run: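 Jurkat cells with NFAT-driven β-lactamase reporter and co-expressed M1 receptor, stimulated with carbachol (final 1 uM, ~EC50), compound titration, 5 h at 37 °C. CCF4 loaded 1 h at RT; 460/530 nm ratio gave %activity and AC50.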

[4] = Stat Signaling Pathway (AID 446); conditions: ME-180 SIE beta-lactamase reporter, IL-6 stimulated, 5 h; at 7.69 µM (top of the series) unless noted;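 also: ME-180 cervical cancer cells given 40 pM IL-6 alongside compound; SIE-controlled beta-lactamase reporter measured as 460/530 nm FRET emission ratio; % is scaled to controls: 0 for no effect and ±100 for the full control effect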
How it was run: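 Reporter line: ME-180 cervical carcinoma, SIE-beta-lactamase. Treatment: compound with 40 pM IL-6, 5 hrs, 37 C, in low-serum OPTI-MEM with 10 mM HEPES pH 7.3. Detection: 460/530 nm fluorescence.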

[5] = target: Glucocorticoid receptor (Homo sapiens) (UniProt P04150); assay: GR-GFP Redistribution (AID 450;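 active = compounds whose dose series gives a full or clear partial fitted curve of increased nuclear translocation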; also: potency is read from the fitted curve at half-maximal effect); conditions: U2OS GR-GFP nuclear translocation, laser cytometry, 2 h
Sequence of Glucocorticoid receptor (Homo sapiens) (P04150 whole entry, looked up, the tested form may be a part): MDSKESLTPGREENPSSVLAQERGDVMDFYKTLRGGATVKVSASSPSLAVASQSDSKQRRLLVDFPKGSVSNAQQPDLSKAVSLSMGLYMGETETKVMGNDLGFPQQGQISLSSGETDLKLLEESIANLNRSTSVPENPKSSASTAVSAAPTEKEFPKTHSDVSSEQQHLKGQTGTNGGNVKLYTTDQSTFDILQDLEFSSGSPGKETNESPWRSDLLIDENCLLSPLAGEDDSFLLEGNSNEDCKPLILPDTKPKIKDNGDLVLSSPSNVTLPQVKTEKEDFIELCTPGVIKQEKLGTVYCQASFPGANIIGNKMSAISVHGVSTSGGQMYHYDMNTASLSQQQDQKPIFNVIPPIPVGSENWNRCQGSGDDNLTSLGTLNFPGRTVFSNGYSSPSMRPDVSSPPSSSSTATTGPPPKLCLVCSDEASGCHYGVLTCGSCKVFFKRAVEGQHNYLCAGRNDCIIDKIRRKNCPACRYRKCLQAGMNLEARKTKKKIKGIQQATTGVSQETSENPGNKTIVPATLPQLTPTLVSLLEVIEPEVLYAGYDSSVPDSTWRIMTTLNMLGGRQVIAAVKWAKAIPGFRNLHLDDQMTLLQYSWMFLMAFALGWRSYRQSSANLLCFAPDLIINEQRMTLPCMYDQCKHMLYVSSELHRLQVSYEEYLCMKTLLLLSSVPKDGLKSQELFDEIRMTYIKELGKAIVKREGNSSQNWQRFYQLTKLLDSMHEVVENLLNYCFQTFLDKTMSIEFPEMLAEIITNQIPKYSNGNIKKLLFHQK

[6] = target: Glucocorticoid receptor (Homo sapiens) (UniProt P04150); assay: GR-EFC Redistribution (AID 451; calls by dose curve; also: potency is read from the fitted curve at half-maximal effect); conditions: CHO-K1 GR-EFC translocation, beta-gal luminescence, 2 h
How it was run: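 CHO-K1 cells expressing nuclear EA and GR-ED fragments of b-gal; compounds titrated up to 46 uM final, 2 h at 37 C. GR nuclear translocation read as complemented b-gal luminescence after 1 h RT detection.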

[7] = target: Mitogen-activated protein kinase 10 (Mus musculus) (UniProt Q61831); assay: JNK3 AlphaScreen Assay (AID 530); conditions: JNK3 lysate, c-Jun phosphorylation; series mostly up to 11.4 µM;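 also: kinase came from lysate of stimulated human HepG2 cells; signal reports phosphorylation of biotinylated GST-cJun 1-79 at Ser73 with 10 µM ATP; % is scaled to controls: 0 for no effect and ±100 for the full control effect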
How it was run: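 qHTS format: compounds tested as titrations against IL-1beta/TNF-alpha-activated HepG2 lysate JNK3 with biotin-GST-cJun substrate and 10 uM ATP at room temperature. Loss of anti-phospho-cJun AlphaScreen signal indicates inhibition.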

[8] = target: 3',5'-cyclic-AMP phosphodiesterase 4B (Homo sapiens) (UniProt Q07343); assay: qHTS Assay for Inhibitors of PDE-IV (AID 607; active = well fitted activation curve with a large enough effect in the main read-out, with a control signal flat, not every such curve was filed as active; also: % of control where 0% means no effect); conditions: HEK293 ACTOne CNG channel cells, membrane potential fluorescence; series mostly up to 22.9 µM
Sequence of 3',5'-cyclic-AMP phosphodiesterase 4B (Homo sapiens) (Q07343 whole entry, looked up): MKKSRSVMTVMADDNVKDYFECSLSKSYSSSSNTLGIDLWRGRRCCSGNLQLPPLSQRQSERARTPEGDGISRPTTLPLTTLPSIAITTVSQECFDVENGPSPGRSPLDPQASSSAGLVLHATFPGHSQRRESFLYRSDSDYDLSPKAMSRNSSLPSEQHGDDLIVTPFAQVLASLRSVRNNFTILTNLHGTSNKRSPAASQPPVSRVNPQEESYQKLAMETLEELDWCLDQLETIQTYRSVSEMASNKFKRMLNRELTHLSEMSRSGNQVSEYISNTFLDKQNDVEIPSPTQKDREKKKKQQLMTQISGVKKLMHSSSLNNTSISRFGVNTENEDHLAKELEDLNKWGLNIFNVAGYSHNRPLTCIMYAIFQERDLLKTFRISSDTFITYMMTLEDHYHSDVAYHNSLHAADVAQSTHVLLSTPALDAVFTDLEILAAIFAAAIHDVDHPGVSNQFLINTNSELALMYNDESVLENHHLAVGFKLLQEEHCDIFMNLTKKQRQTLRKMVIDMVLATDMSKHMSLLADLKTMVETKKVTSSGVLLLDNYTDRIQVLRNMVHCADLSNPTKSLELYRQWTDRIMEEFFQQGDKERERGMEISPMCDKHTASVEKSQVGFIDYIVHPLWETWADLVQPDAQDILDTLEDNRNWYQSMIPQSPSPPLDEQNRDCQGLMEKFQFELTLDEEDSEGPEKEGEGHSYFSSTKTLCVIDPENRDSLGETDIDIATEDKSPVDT
How it was run: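 Cell-based read-out of cAMP via a modified cyclic nucleotide-gated channel and membrane potential dye (535/590 nm) in HEK293 cells expressing PDE4 endogenously. Compounds tested up to 22.9 uM final; 100 uM RO 20-1724 reference.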

CN(C)c1ccc2nc3c(C(=O)O)cc(=O)c(O)c-3oc2c1
inactive: Potency [1] > 11.4 µM | activity change, negative = inhibition [2] -7.19% | activity change, negative = inhibition [3] 4.18% | activity, negative = inhibition [4] -14.8% | Potency [5] > 46 µM | Potency [6] > 9.22 µM | Potency [7] | Potency [8]

OC(Cc1cccnc1)(c1ccccc1)c1ccccc1
inactive: Potency [1] > 11.4 µM | activity change, negative = inhibition [2] 5.37% | activity change, negative = inhibition [3] -25.6% | activity, negative = inhibition [4] -5.74% | Potency [5] > 46 µM | Potency [6] > 9.22 µM | Potency [7] | Potency [8]

C[C@@H](NC(=O)C1(N)CCCC1)C(=O)O (HELM PEPTIDE1{[NC1(C(=O)[*:2])CCCC1].[dA]}$$$$V2.0)
inactive: Potency [1] > 11.4 µM | activity change, negative = inhibition [2] 5.64% | activity change, negative = inhibition [3] 15.7% | activity, negative = inhibition [4] 6.26% | Potency [5] > 46 µM | Potency [6] > 9.22 µM | Potency [7] | Potency [8]

CCSCCCC(=O)O
inactive: Potency [1] > 11.4 µM | activity change, negative = inhibition [2] -6.6% | activity change, negative = inhibition [3] 2.17% | activity, negative = inhibition [4] 8.19% | Potency [5] > 46 µM | Potency [6] > 9.22 µM | Potency [7] | Potency [8]

O=C(O)CCn1cnc2c(=S)nc[nH]c21
inactive: Potency [1] > 11.4 µM | activity change, negative = inhibition [2] -2.08% | activity change, negative = inhibition [3] 1.47% | activity, negative = inhibition [4] -0.455% | Potency [5] > 46 µM | Potency [6] > 9.22 µM | Potency [7] | Potency [8]

Clc1cccc(Cl)c1C(Nc1nncs1)Nc1nncs1
inactive: Potency [1] > 11.4 µM | activity change, negative = inhibition [2] -1.25% | activity change, negative = inhibition [3] 2.41% | activity, negative = inhibition [4] -3.83% | Potency [5] > 46 µM | Potency [6] > 9.22 µM | Potency [7] | Potency [8]

Nc1ccccc1N=Nc1c(S(=O)(=O)O)cc2cc(S(=O)(=O)O)cc(O)c2c1O
inactive: Potency [1] > 11.4 µM | activity change, negative = inhibition [2] -8.99% | activity change, negative = inhibition [3] -1.89% | activity, negative = inhibition [4] -10.2% | Potency [5] > 46 µM | Potency [6] > 9.22 µM | Potency [7] | Potency [8]

O=C(O)CSCc1cccc2ccccc12
inactive: Potency [1] > 11.4 µM | activity change, negative = inhibition [2] -0.864% | activity change, negative = inhibition [3] 16.3% | activity, negative = inhibition [4] 2.65% | Potency [5] > 46 µM | Potency [6] > 9.22 µM | Potency [7] | Potency [8]

O=C1c2ccccc2C(=O)c2c(Nc3ccc4c5c(cccc35)C(=O)c3ccccc3-4)cccc21
inactive: Potency [1] > 11.4 µM | activity change, negative = inhibition [2] -3.08% | activity change, negative = inhibition [3] 6.45% | activity, negative = inhibition [4] 0.0671% | Potency [5] > 46 µM | Potency [6] > 9.22 µM | Potency [7] | Potency [8]

C[N+](C)(C)c1ncnc2c1ncn2[C@@H]1C[C@H](O)[C@@H](CO)O1
inactive: Potency [1] > 11.4 µM | activity change, negative = inhibition [2] 2.41% | activity change, negative = inhibition [3] 9.78% | activity, negative = inhibition [4] 3.06% | Potency [5] > 46 µM | Potency [6] > 9.22 µM | Potency [7] | Potency [8]

NC1(C(=O)OCc2ccccc2)CCCC1
inactive: Potency [1] > 11.4 µM | activity change, negative = inhibition [2] 8.77% | activity change, negative = inhibition [3] -4.79% | activity, negative = inhibition [4] 3.45% | Potency [5] > 46 µM | Potency [6] > 9.22 µM | Potency [7] | Potency [8]

NC(=O)C[C@@H](N)c1nn[nH]n1
inactive: Potency [1] > 11.4 µM | activity change, negative = inhibition [2] 9.01% | activity change, negative = inhibition [3] 14.8% | activity, negative = inhibition [4] 9.79% | Potency [5] > 46 µM | Potency [6] > 9.22 µM | Potency [7] | Potency [8]

Cc1ncc(CSc2ccccc2N)c(CO)c1O
inactive: Potency [1] > 11.4 µM | activity change, negative = inhibition [2] 6.48% | activity change, negative = inhibition [3] 1.52% | activity, negative = inhibition [4] -0.62% | Potency [5] > 46 µM | Potency [6] > 9.22 µM | Potency [7] | Potency [8]

CCOC(=O)c1c(O)[nH]c(=O)c(CC)c1C
inactive: Potency [1] > 11.4 µM | activity change, negative = inhibition [2] -5.14% | activity change, negative = inhibition [3] -3.29% | activity, negative = inhibition [4] 13.4% | Potency [5] > 46 µM | Potency [6] > 9.22 µM | Potency [7] | Potency [8]
